Screen size: about 48,000 compounds; about 13,000 (27%) showed an effect of 50% or more. Some of the results follow.
test system: Wolbachia pipientis; assay: Anti-Wolbachia Cell-Based Screen; type: functional; parameters: scale not given: in the data most compounds retested in dose-response had high values; settings: 5 µM

Point of comparison: O=C(c1cccnc1)N1Cc2ccccc2OCC1Cn1ccnc1 (stereo not given), “Percent Effect” value 99.63%. Against it:
- CN1C[C@@H]2CN(C(=O)C3CC=CC3)C[C@@H]2C1=O — lower, -1.664%
- Cc1nnc(CN2CCC3(CCC(=O)N([C@H]4CC[C@H](O)CC4)C3)CC2)o1 — lower, 5.383%
- CC(C)=CCN1CCN(C(C)c2cccnc2)CC1 (stereo not given) — lower, 2.838%
- CN(CCN1CCOCC1)C(=O)CCCOCCc1ccccc1 — lower, 6.061%
- CCCS(=O)(=O)N(C)C(=O)CCc1ccccc1 — lower, -9.766%
- CCc1ccccc1OCCN(C)C(=O)CCN1CCCO1 — lower, 2.484%
- COCCC(=O)N(C)CCC1=CCN(C)CC1 — higher, 102.2%
- CCN(CC1=CCN(C)CC1)C(=O)CCOC — lower, 97.45%
- CCOCCC(=O)N(C)CC1Cc2ccccc2CN1C (stereo not given) — lower, 13.82%
- CN1CC=C(CCN(C)C(=O)CCc2ccccc2)CC1 — lower, 90.24%
- CCN(Cc1nc(COC)no1)C(=O)CCn1c(C)cc2ccccc21 — lower, -20.66%
- COCCC(=O)N(Cc1cccnc1)CC1CCN(C2CCCC2)CC1 — lower, -4.098%
- FC(F)(F)C1CCCn2c(CNCc3ccsc3)nnc21 (stereo not given) — lower, 5.709%
- CCCc1noc(CS(=O)(=O)c2cccc(OC)c2)n1 — lower, 19.11%
- CC(NC(=O)NCCCNS(C)(=O)=O)c1ccncc1 (stereo not given) — lower, 0.1158%
- CCc1noc(C(C)N(C)Cc2cc(Br)ccc2OC)n1 (stereo not given) — lower, 1.676%
- O=C(c1ccc(Cl)cc1)N1CCC(N2CCCOC2=O)CC1 — higher, 100%
- O=C1OCCN1CC(=O)N1C[C@H]2CC[C@@H]1CN(C(=O)c1ccccc1)C2 — lower, -14.7%
- CCS(=O)(=O)N(C)C1CCN(C(=O)c2ccc(Cl)cc2)CC1 — lower, -4.195%
- CC(C)S(=O)(=O)NCC1CCCN(C(=O)c2ccc(Cl)cc2)C1 (stereo not given) — lower, -24.01%
- O=C(c1ccc(Cl)cc1)N1CCC(N2CCOC2=O)CC1 — higher, 107.7%
- COc1cccc2c1OCC(C(=O)N1CCC(N3CCOC3=O)CC1)C2 (stereo not given) — lower, -3.402%
- COCc1ccccc1NC(=O)NC(C)c1ccc(C)o1 (stereo not given) — lower, -2.277%
- Cc1ccc(F)cc1S(=O)(=O)Nc1cnc(N2CCCC2)nc1 — lower, 3.743%
- Cn1cc(Br)c(=O)c(NS(=O)(=O)c2cc(F)ccc2Cl)c1 — lower, -8.345%
- O=C(O)c1c[nH]c2cc(NS(=O)(=O)c3cccc(Cl)c3F)ccc12 — lower, -1.912%
- COc1ccccc1S(=O)(=O)Nc1ccc2c(C(=O)O)c[nH]c2c1 — lower, -5.607%
- O=C(O)c1c[nH]c2cc(NS(=O)(=O)c3cccc(F)c3F)ccc12 — lower, 98.18%
- CSc1c[nH]nc1NS(=O)(=O)c1cc(F)ccc1Cl — lower, 16.47%
- O=C(O)c1c[nH]c2cc(NS(=O)(=O)c3cc(F)ccc3Cl)ccc12 — lower, 93.61%
- Cc1ccc(F)cc1S(=O)(=O)Nc1ccc2c(C(=O)O)c[nH]c2c1 — lower, 88.84%
- Cc1c(F)cc(C(=O)O)cc1S(=O)(=O)Nc1cccc(C(F)F)c1 — lower, -21.42%
- O=C(O)c1c[nH]c2cc(NS(=O)(=O)c3ccc(Cl)cc3F)ccc12 — higher, 101.8%
- Cc1cc(NC(=O)N2CCN(C)CC2C)n(CCC#N)n1 (stereo not given) — lower, -16.44%
- N#CCCN(Cc1ccco1)C(=O)Cc1ccc(-n2cnnn2)cc1 — lower, -12.81%
- O=C(c1ccc2ccccc2c1)C1CCCN(C(=O)Cn2cnnn2)C1 (stereo not given) — lower, -17.21%
- N#Cc1nccnc1N1CCC(c2nc(C(F)(F)F)c[nH]2)CC1 — lower, -6.885%
- CNC(=O)NC(=O)CN1CCCN(CC(F)(F)F)CC1 — lower, 5.4%
- Cc1nn(C)c2ncc(S(=O)(=O)N3CCCC(C)CC3)cc12 (stereo not given) — lower, -7.374%
- COC(=O)Cn1cccc(S(=O)(=O)N2CCC(C)CC2)c1=O — lower, 3.954%
- Cn1cnc(S(=O)(=O)N2CCOCC2)c1Cl — lower, -4.923%
- CC(C)Cn1nc2ccc(S(=O)(=O)N3CCC(C)CC3)cn2c1=O — higher, 132.8%
- CC(C)CCn1nc2ccc(S(=O)(=O)N3CCOCC3)cn2c1=O — higher, 120.3%
- CCC(C)NC(=O)NCCCn1nc2ccccn2c1=O (stereo not given) — lower, -2.078%
- COCCO[C@H]1CCN(C(=O)c2ccno2)[C@H]1Cc1ccncc1.O=C(O)C(F)(F)F — lower, -8.897%
- CC/C=C(/C)C(=O)NCc1ccnc(OC2CCOCC2)c1 — lower, -6.645%
- CC(=O)NCc1nnc2n1CCN(c1ncnc3c(C)csc13)CC2 — lower, -2.169%
- O=S(=O)(CCCn1cncn1)Cc1ccc(F)cc1Cl — lower, 8.322%
- COCCN(Cc1ccoc1)C(=O)c1c(F)cccc1F — higher, 126.9%
- CCN(Cc1ccoc1)C(=O)c1ccc(C)c(S(N)(=O)=O)c1 — lower, 0.3555%
- CCc1ncc(C(=O)N(CCOC)Cc2ccccc2F)cn1 — lower, -19.66%
- COCCN(Cc1ccoc1)C(=O)c1ccccc1Cl — lower, -4.504%
- CCSc1ccccc1C(=O)N(CCOC)Cc1ccoc1 — higher, 121.3%
- COCCN(Cc1ccncc1)C(=O)C1COc2c(cccc2OC)C1 (stereo not given) — lower, 4.804%
- COCCN(CCOC)C(=O)c1ccoc1C — lower, -2.566%
- COCCN(Cc1ccoc1)C(=O)c1c(F)cccc1Cl — lower, -1.026%
- COCCN(Cc1ccoc1)C(=O)c1ccccc1OC — higher, 102.9%
- CCN(Cc1ccoc1)C(=O)c1ccncc1O — lower, 2.225%
- COCCN(Cc1ccoc1)C(=O)c1ccc(Cl)s1 — higher, 106%
- CCOc1ccc(CN(CCOC)C(=O)c2ccncc2Cl)cc1 — lower, 0.1724%
- N[C@H]1CN(C(=O)c2ccccc2OCCc2ccccc2)C[C@@H]1C1CC1 — lower, 18.87%
- O=S(=O)(NC1=NCN(CCc2cccs2)CN1)c1ccccc1 — lower, 2.891%
- Cc1ncc2c(n1)CN(Cc1cn3ccsc3n1)CC2 — lower, -12.96%
- COCCCN(Cc1ccncc1)C(=O)CSc1ccc(F)cc1 — lower, -0.07203%
- CCN(C)c1ccc(C(=O)N(CCOC)Cc2ccccn2)cc1 — lower, -4.982%
- NC(=O)CCN(C(=O)CSc1ccc(F)cc1)c1ccc(F)cc1 — lower, -8.487%
- COCCN(Cc1ccoc1)C(=O)c1cccnc1SC — lower, 9.468%
- COCCN(Cc1ccoc1)C(=O)CSc1ccc(F)cc1 — higher, 117.6%
- COCCN(Cc1ccoc1)C(=O)c1ccccn1 — higher, 112.1%
- O=C(CN1CCC2(CCCN(CCO)C2=O)C1)NCCc1ccccc1 (stereo not given) — lower, 3.055%
- O=C(COc1coc(CN2CCCCC2)cc1=O)Nc1ccc(Cl)cc1 — lower, -2.562%
- Cc1ccc(NS(=O)(=O)c2cc3c(c(C(=O)O)c2)OCCO3)c(F)c1 — lower, -7.996%
- Cc1cc(C)cc(N(C)S(=O)(=O)c2cc3c(c(C(=O)O)c2)OCCO3)c1 — lower, -3.92%
- Cc1ccccc1NS(=O)(=O)c1cc2c(c(C(=O)O)c1)OCCO2 — lower, -5.791%
- Cc1ccc(F)c(NS(=O)(=O)c2cc3c(c(C(=O)O)c2)OCCO3)c1 — higher, 118.3%
- CN(c1ccc(F)c(F)c1)S(=O)(=O)c1cc2c(c(C(=O)O)c1)OCCO2 — lower, -16.04%
- Cc1cccc(NS(=O)(=O)c2cc3c(c(C(=O)O)c2)OCCO3)c1 — higher, 105.7%
- CCc1cccc(NS(=O)(=O)c2cc3c(c(C(=O)O)c2)OCCO3)c1 — lower, 10.09%
- Cc1cc(C)cc(NS(=O)(=O)c2cc3c(c(C(=O)O)c2)OCCO3)c1 — lower, 6.571%
- Cc1ccc(C)c(NS(=O)(=O)c2cc3c(c(C(=O)O)c2)OCCO3)c1 — higher, 110.3%
- Cc1nc(CN(C)C(=O)c2cccc(CC3CCNCC3)c2)no1 — lower, -18.2%
- CCc1nnsc1C(=O)NC(CC(C)C)C(=O)OC (stereo not given) — lower, -4.538%
- CN1C[C@@H](NC(=O)c2cc(F)cc(F)c2)C[C@H]1C(=O)NCc1ncc[nH]1 — lower, 4.795%
- COc1ccccc1NCC(=O)NCc1scnc1C — lower, -10.76%
- Cc1nc(C)c(C(=O)N2Cc3ccccc3OCC2Cn2ccnc2)o1 (stereo not given) — lower, -31.31%
- Cc1nc(C)c(C(=O)N2Cc3ccccc3OCC2Cn2ccnc2)s1 (stereo not given) — lower, 70.21%
- CC1CN(CCC(=O)NCCc2cccnc2)Cc2ccccc2O1 (stereo not given) — lower, 11.18%
- CN(CC1COc2ccccc2O1)C(=O)NCCCn1ccnc1 (stereo not given) — lower, -8.094%
- CC(Cn1ccnc1)NC(=O)NCCN1CCc2ccccc2C1 (stereo not given) — lower, 3.376%
- CCc1nc2n(n1)CC(NCCc1cccs1)CC2 (stereo not given) — lower, -19.61%
- N#Cc1c(F)cccc1NCCCOCC1CCOCC1 — lower, -8.528%
- O=C1CC(c2ccsc2)c2snc(C(=O)O)c2N1 (stereo not given) — lower, -3.117%
- CCc1nsc(N2CCN(C(=O)COc3ccccc3)CC2)n1 — lower, -3.89%
- O=C1CCC2(CCCN(C(=O)Cc3ccccc3)C2)N1 (stereo not given) — lower, -74.63%
- Cc1ccc(N2CCN(C(=O)COc3ccccc3)CC2)nn1 — lower, -10.88%
- COc1ccc(CC(=O)N2CC(=O)NCC(C)(C)C2)cc1 — lower, 81.26%
- O=C(O)C(F)(F)F.O=C1CCC2(CCCN(C(=O)Cc3cccnc3)C2)N1 (stereo not given) — lower, -30.04%
- Cc1ccnc2c1NC(=O)CN2C(=O)CCc1ccccc1 — lower, 5.988%
- CC1(C)CNC(=O)CN(C(=O)CCc2ccccc2)C1 — lower, 92.84%
- CC1(C)CNC(=O)CN(C(=O)COc2ccccc2)C1 — lower, 99.32%
- CCc1ccc(CCC(=O)N2CCC(=O)Nc3cccnc32)cc1 — lower, -4.556%
- Cc1nc(-c2ccc(CC(=O)N3CCNC(=O)C3)cc2)cs1 — lower, -10.4%
- CC1(C)CNC(=O)CN(C(=O)Cc2ccccc2)C1 — lower, 98.91%
- COc1ccc(CC(=O)N2CC[C@@H]3NC(=O)CC[C@@H]32)cc1 — lower, -10.22%

Reference: ChEMBL document CHEMBL3988442, “University of Dundee, Small-Polar-MMV Screening Library” (2021)
